# Assay outcomes (PubChem BioAssay)
# Tau fluor cs: counter-screen for tau fibril formation inhibitors | Potency, µM (series often up to 57.7 µM) | 280,000 tested, 0.93% active | tau K18 P301L Alexa594 fluorescence, heparin fibrillization; note: nearly all actives have a fitted effect of over 55% in size
#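 Human K18 P301L tau (15 uM unlabeled plus 0.24 uM Alexa 594-labeled, final) in 100 mM sodium acetate pH 7 was mixed with compound and 20 uM heparin and incubated 6 hr at 37 C.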
# Luc counter: counter-screen: inhibitors of Kinase-Glo firefly luciferase; Q27757; AID 1379; 200,000 tested, 0.28% active; Potency, µM (highest dose often 38.3 µM), actives largely listed as inhibitors; Kinase-Glo luciferase, ATP luminescence, 8 min; note: nearly all actives have a fitted effect of over 60% in size
#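 Light output from Kinase-Glo luciferase with luciferin and 10 uM ATP in 50 mM imidazole pH 7.2, KCl, MgCl2, Tween 20, BSA; compound pin-delivered, 8-min ambient incubation, then luminescence read.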
# Tau ThT inhib: inhibitors of human tau fibril formation, thioflavin T binding; P10636; Potency, µM (series often up to 57.4 µM), hits mostly inhibitors; 270,000 tested, 2.1% active; recombinant tau K18 P301L, heparin-induced fibrillization, ThT fluorescence; note: nearly all actives have a fitted effect of over 55% in size
# Target sequence (P10636 561-689 P618L limits assumed): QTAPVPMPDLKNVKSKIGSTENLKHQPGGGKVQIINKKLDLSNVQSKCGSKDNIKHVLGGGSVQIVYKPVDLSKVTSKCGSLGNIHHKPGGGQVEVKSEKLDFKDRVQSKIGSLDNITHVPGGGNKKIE
#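 Using a mix of unlabeled (15 uM) and Alexa 594-labeled (0.24 uM) tau K18 P301L, heparin-triggered fibrillization over 6 hr at 37 C was scored by ThT fluorescence.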
# NPSR antag: neuropeptide S receptor (human) antagonism, cAMP. CHO-NPSR cells, cAMP TR-FRET, antagonist mode. Potency, µM (titrated, usually from 38.3 µM), most hits filed as inhibitors. 220,000 tested, 1% active; note: nearly all actives have a fitted effect of over 50% in size
# Target sequence (Q6W5P4 whole entry, looked up): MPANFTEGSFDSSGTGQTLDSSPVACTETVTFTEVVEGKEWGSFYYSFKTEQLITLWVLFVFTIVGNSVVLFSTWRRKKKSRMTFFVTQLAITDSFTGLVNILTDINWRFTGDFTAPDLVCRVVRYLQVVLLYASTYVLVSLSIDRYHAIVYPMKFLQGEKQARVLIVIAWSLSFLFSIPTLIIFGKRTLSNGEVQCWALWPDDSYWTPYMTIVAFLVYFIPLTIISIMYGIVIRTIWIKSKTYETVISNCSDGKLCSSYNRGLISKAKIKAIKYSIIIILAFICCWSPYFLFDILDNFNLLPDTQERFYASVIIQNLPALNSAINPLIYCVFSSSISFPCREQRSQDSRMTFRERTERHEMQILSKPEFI
# Tau FP inhib: blocks human tau fibril formation measured by polarization; P10636; 280,000 tested, 0.39% active; K18 P301L tau heparin fibrillization, Alexa594 FP, 6 h; Potency, µM (series often up to 57.7 µM), hits mostly inhibitors; note: nearly all actives have a fitted effect of over 55% in size
#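 Human K18 P301L fragment (15 uM unlabeled plus 0.24 uM Alexa 594-labeled) in 100 mM sodium acetate pH 7 with compound, aggregation induced by 20 uM heparin for 6 hr at 37 C. ThT (30 uM) added for 1 hr, then Alexa 594 FP read.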
# A number is an active result; 0 = inactive; ? = inconclusive; - = no result given; [ ] = remark or other dose. Sampled rows, rich in hits. Any-hit rate of the full collection: about 3.3%. Calls come from the whole dose curve; as a rule, active = well fitted curve in the direction sought with a large enough effect; inconclusive = small, poorly fitted or top-dose-only effect, or another doubt; inactive = no such curve, though single readings can be large; an effect the other way counts as inactive or inconclusive.
SMILES,Tau fluor cs,Luc counter,Tau ThT inhib,NPSR antag,Tau FP inhib
O=C(CSc1nc(-c2ccccc2)[nH]c1-c1ccccc1)Nc1ccc2c(c1)OCCO2,10µM[quencher],-,?,-,0
COc1ccc(CCNC(=O)CN2C(=O)COc3ccc(C)cc32)cc1OC,0,-,?,-,0
Cc1ccc(OC(=O)c2ccc(N3CCOCC3)c([N+](=O)[O-])c2)cc1,?,0,10µM,0,0
C[n+]1c(/C=C/c2ccc3c(c2)OCO3)ccc2ccccc21,0,0,?,0,0
CC(C)CCNC(=O)c1c[nH]c2ccc(S(=O)(=O)Nc3cccc(C(F)(F)F)c3)cc2c1=O,?,-,0,-,14µM
O=C1NC(=O)[C@@H]2C3c4ccccc4C=CN3[C@H](C(=O)c3cccs3)[C@H]12 (stereo partly specified),0,0,28µM,0,?
NC(=S)N=Nc1c(O)[nH]c2c(Br)cc(Br)cc12,0,0,7.9µM,0,0
COc1ccc(C2=CC(=O)C=CC2=O)cc1,?,-,14µM,0,35µM
COc1ccc(-c2nc3ccc([N+](=O)[O-])cc3[nH]2)cc1,?,0,11µM,0,0
COc1cc(/C=C(\C#N)c2nc3ccccc3n2C)cc(OC)c1OC,0,-,0,-,0
COc1ccc(Nc2cc(C)c3c(O)cccc3n2)cc1,?,-,-,0,?
O=C(NC1CCCC1)c1c[nH]c2ccc(S(=O)(=O)Nc3cccc(C(F)(F)F)c3)cc2c1=O,?,-,0,-,10µM
O=C(Cc1ccc(F)cc1)NCCc1csc(-c2ccc(C(F)(F)F)cc2)n1,0,-,0,-,0
C/C(=N/NC(=O)c1cc2ccccc2cc1O)C1C(=O)c2ccccc2C1=O,14.1µM[quencher],0,2.51µM,0,0
CC[n+]1c(/C=C/N(C)c2ccccc2)oc2ccc(F)cc21,?,0,14µM,0,25µM
Clc1ccc(/C=C/c2nc3ccccc3[nH]2)cc1,?,12.6µM,?,0,0
Cc1cccc(N2NC(=O)/C(=C/c3ccc(-c4ccc(Cl)c(C(=O)O)c4)o3)C2=O)c1,?,0,7.1µM,0,?
S=C1NCN2CCN(CC2)CNC(=S)C(=S)NCN2CCN(CC2)CNC1=S,-,0[7.66 µM],-,-,-
Nc1nc(NCC2CCC(CNS(=O)(=O)c3cccc4ccccc34)CC2)nc2ccccc12 (stereo unspecified),?,0,0,-,?
CC1CCN(C(c2ccc(N(C)C)cc2)c2nnnn2C(C)(C)C)CC1 (stereo unspecified),?,0,10µM,0,0
O=[N+]([O-])c1ccc(N=Nc2c(Cl)cc(O)cc2Cl)cc1,8.91µM[quencher],-,-,7.94µM,31.6µM
CCOc1ccsc1C(=O)OC,0,-,0,0,0
CCOC(=O)c1sc(NC(=O)c2cccs2)cc1C,0,?,0,0,0
Cc1ccc(-n2c(=O)[nH]c3sc4c(c3c2=O)CCCC4)cc1,0,-,?,-,0
Cc1ccc2oc(=O)c3cnn(CC(=O)N4CCN(c5cc(Cl)ccc5C)CC4)c3c2c1,0,-,?,-,0
SMILES,Tau fluor cs,Luc counter,Tau ThT inhib,NPSR antag,Tau FP inhib
Cc1[nH][nH]c(=O)c1C(c1c(C)[nH][nH]c1=O)c1cn(Cc2cccc3ccccc23)c2ccccc12,?,0,10µM,0,?
COc1ccc(Nc2nc(-c3cccc([N+](=O)[O-])c3)nc3ccccc23)cc1,3.5µM[quencher],0,?,0,?
[O-][n+]1cccc2c(Br)cc(Br)c(O)c21,0,0,?,0,0
Cc1ccc(NS(=O)(=O)c2ccc3nc(-c4ccccc4)[nH]c3c2)c(Br)c1,?,-,0,-,?
COc1ccc2c(c1)c(=O)oc1cc(O)ccc12,0,-,?,0,0
CCCCNc1cc(C)nc(NCc2ccccc2)n1,0,0,0,0,0
Cc1ccc(C(=O)Nc2ncc3c(Cl)cccc3n2)cc1,0,11µM,?,0,0
Cc1ccsc1C=C1C(=O)c2ccccc2C1=O,?,?,14µM,0,0
O=C(Nc1nnc(S(=O)(=O)N2CCCCCC2)s1)c1ccccc1Cl,?,-,?,-,0
COc1ccc(Oc2ncc3ncc(=O)n(C[C@H]4CCCO4)c3n2)cc1,-,0,-,-,-
CN1CCN(C(N)=NC(=O)c2ccccc2)CC1,0,0,0,0,0
COc1ccc(CCNC(=O)c2ccc3c(c2)N=C(C)c2ccccc2S3)cc1OC,?,-,?,-,0
CCOC(=O)c1ccc(NC(=O)Cn2cc(C(=O)c3cccs3)c3ccccc32)cc1,?,-,0,-,15.8µM
Oc1ccc(/C=N/Nc2cc(N3CCCC3)nc(N3CCCC3)n2)cc1O,16µM[quencher],0,25µM,0,0
O=C(c1cc(-c2ccco2)nn1-c1cccc(Cl)c1)N1CCCCC1,0,0,28µM,?,?
CC(=O)N1CCN(c2ccc(Nc3nc(C)nc4c3oc3ccccc34)cc2)CC1,?,0,8.91µM,0,0
O=C(O)CCC(=O)Nc1ccc(-n2ccc(C(F)(F)F)n2)cc1,0,-,-,0,0
Nc1c(C(=O)N2CCOCC2)sc2nc3c(cc12)CCC3,0,11µM,0,0,0
O=C(Nc1ccc(OCC(F)(F)C(F)F)c(C(F)(F)F)c1)c1ccccc1O,?,0,?,7.9µM,25µM
COc1ccc(/C=C2\SC(=S)NC2=O)cc1OS(=O)(=O)c1ccc(NC(C)=O)cc1,0,0,13µM,0,0
N#CC1=C2SCN(Cc3ccco3)CN2C(=O)CC1c1ccccc1F (stereo unspecified),0,0,18µM,0,?
CCC1=Nc2cc(C(=O)NCc3ccccc3OC)ccc2Sc2ccc(Cl)cc21,0,-,0,-,0
CCOc1cccc2sc(N(CCCN(C)C)C(=O)c3ccc(S(=O)(=O)N(C)c4ccccc4)cc3)nc12,0,0,?,10µM,0
COc1ccccc1CNc1ncnc2c1c(-c1ccccc1)cn2-c1cccc(C)c1,0,-,0,-,0
NC(=O)c1ccc(N=Nc2c(O)c3ccccc3[nH]c2=O)cc1,0,-,0.5µM,0,?
SMILES,Tau fluor cs,Luc counter,Tau ThT inhib,NPSR antag,Tau FP inhib
OCCN(CCO)c1ccc(C(c2ccc(Cl)cc2)c2ccc(N(CCO)CCO)cc2Cl)c(Cl)c1,0,0,0,?,0
O=C(O)CCC(=O)Nc1ccc(N=Nc2ccccc2)cc1,0,0,?,0,0
Cc1ccc(NCC(=O)N/N=C/c2cc(O)ccc2[N+](=O)[O-])cc1,0,0,14.1µM,0,0
O=C1C(=O)c2ccccc2C(O)=C1CCCCl,0,-,?,?,0
COc1ccc(S(=O)(=O)N2CCN(c3ccccc3OC)CC2)cc1-c1noc(C)n1,0,-,?,-,0
O=C(NN=C1CCN(Cc2ccccc2)CC1)C(O)c1ccccc1 (stereo unspecified),0,0,0,0,0
Cc1ccccc1NC(=O)c1ccc(N/N=C/c2ccccc2O)c([N+](=O)[O-])c1,0,0,?,0,0
COc1cc(C(=O)Nc2nc(-c3cc(C)ccc3C)c(C)s2)ccc1OCC(=O)Nc1ccc(F)cc1,0,0,0,?,0
COc1cc(OC)c(NC(=O)N2CCN3CCCCC3C2)cc1Cl (stereo unspecified),0,-,0,-,0
